# From PubChem BioAssay (NCATS)
# Where “and” joins values, the source holds several entries; their conditions need not be identical. Equal entries are not always repeated. Records with an inconclusive call do not appear. A call without a number means that no potency is given here. Calls of active or inactive are those of the source. Calls come from the whole dose curve; as a rule, active = well fitted inhibition curve with a large enough effect; inconclusive = small, poorly fitted or top-dose-only effect; inactive = flat fitted curve, though single readings scatter.
# Molecular target: Ubiquitin carboxyl-terminal hydrolase 1 (Homo sapiens) (UniProt O94782)
# Assay: Inhibitors of USP1/UAF1: Pilot qHTS (AID 504865); note: nearly all actives have a fitted effect of over 35% in size
# Settings: purified USP1/UAF1, Ub-rhodamine cleavage fluorescence; series mostly up to 114 µM
# Outline: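 USP1/UAF1 complex at 1 nM preincubated 15 min at room temperature with compound, then Ub-Rho substrate added at 150 nM final. Fluorescence (480/540 nm) read kinetically in 50 mM HEPES pH 7.8, 0.5 mM EDTA, 1 mM TCEP, 0.1 mg/ml BSA, 0.01% Tween-20.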
# Potency is the fitted concentration of half-maximal effect.
# Chain of Ubiquitin carboxyl-terminal hydrolase 1 (Homo sapiens) (O94782 whole entry, looked up): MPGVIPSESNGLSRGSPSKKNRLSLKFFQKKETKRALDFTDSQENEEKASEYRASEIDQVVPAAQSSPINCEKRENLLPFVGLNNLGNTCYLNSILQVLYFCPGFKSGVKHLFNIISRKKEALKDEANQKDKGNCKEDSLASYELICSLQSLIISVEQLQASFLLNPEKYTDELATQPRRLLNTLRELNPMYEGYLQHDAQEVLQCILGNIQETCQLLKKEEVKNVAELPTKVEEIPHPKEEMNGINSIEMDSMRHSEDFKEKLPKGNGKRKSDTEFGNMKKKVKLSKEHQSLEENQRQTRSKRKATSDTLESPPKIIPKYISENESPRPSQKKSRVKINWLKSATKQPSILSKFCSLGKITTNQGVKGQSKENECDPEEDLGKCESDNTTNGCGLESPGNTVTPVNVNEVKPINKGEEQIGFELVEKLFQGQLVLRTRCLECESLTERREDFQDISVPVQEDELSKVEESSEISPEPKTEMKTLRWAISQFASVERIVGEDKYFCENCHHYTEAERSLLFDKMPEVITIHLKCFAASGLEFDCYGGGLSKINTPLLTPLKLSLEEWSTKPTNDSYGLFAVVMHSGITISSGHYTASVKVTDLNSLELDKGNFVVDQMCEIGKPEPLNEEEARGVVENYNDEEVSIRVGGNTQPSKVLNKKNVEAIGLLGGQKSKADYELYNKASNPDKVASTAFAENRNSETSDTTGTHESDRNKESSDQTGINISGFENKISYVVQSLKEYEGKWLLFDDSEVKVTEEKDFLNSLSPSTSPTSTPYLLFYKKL
row,Structure (SMILES),Potency
1,FC(F)(F)C(F)(F)C(F)(F)C(F)(F)C(F)(F)C(F)(F)F,inactive
2,C[C@H](O)CN(C)C,inactive
3,CN(C)C=Nc1c(I)cc(I)c(CCC(=O)O)c1I,inactive
4,CNC(=O)C[C@@H](N)C(=O)N[C@@H](C(=O)N[C@@H]1C(=O)N2[C@@H]1SC(C)(C)[C@@H]2C(=O)O)c1ccc(O)cc1,inactive
5,CN1CCCC(CN2c3ccccc3Sc3ccccc32)C1 (stereo not drawn),inactive
6,O=C(O)COc1ccccc1/C=N/NC(=O)c1ccncc1,inactive
7,O=C(O)[C@H]1C(=CCO)O[C@H]2CC(=O)N12,inactive
8,CCCc1nc(C(C)(C)O)c(C(=O)OCc2oc(=O)oc2C)n1Cc1ccc(-c2ccccc2-c2nn[nH]n2)cc1,inactive
9,O=C(O)/C=C/C(=O)Nc1ccc(S(=O)(=O)Nc2nccs2)cc1,inactive
10,CCCCCCCCCCCCCCCCCC[N+](C)(C)CCC[Si](OC)(OC)OC,inactive
11,Cc1cc(-c2ccc(N=Nc3ccc4c(S(=O)(=O)O)cc(S(=O)(=O)O)c(N)c4c3O)c(C)c2)ccc1N=Nc1ccc2c(S(=O)(=O)O)cc(S(=O)(=O)O)c(N)c2c1O,11.2 µM (active) and 25.1 µM (active)
12,CC(C)(C)CC(C)(C)c1cc(Cc2cc(C(C)(C)CC(C)(C)C)cc(-n3nc4ccccc4n3)c2O)c(O)c(-n2nc3ccccc3n2)c1,inactive
13,CCN(CC)CCC(=O)N1c2ccccc2Sc2ccc(C(F)(F)F)cc21,inactive
14,CCN(CC)CCC(=O)N1c2ccccc2Sc2ccc(Cl)cc21,inactive
15,CC(=O)[O][Al][O]C(C)=O,inactive
16,CCCCC[C@H](O)/C=C/[C@@H]1[C@H]2C/C(=C/CCCC(=O)O)O[C@H]2C[C@H]1O,inactive
17,CC(C)NCC(O)COc1ccccc1-n1cccc1 (stereo not drawn),inactive
18,NC(=O)[C@@H]1CCCN1C(=O)[C@H](Cc1cnc[nH]1)NC(=O)[C@@H]1CCC(=O)N1,inactive
19,CC1(O)CCC(C(C)(C)O)CC1 (stereo not drawn),inactive

row,Structure (SMILES),Potency
1,CC12CCC(C[N+](C)(CCC[N+](C)(C)C)C1)C2(C)C (stereo not drawn),inactive
2,c1ccc2ccccc2c1,inactive
3,C=CCN1CCCC1CNC(=O)c1cc(S(N)(=O)=O)cc(OC)c1OC (stereo not drawn),inactive
4,O=C(Nc1ccc(O)cc1)c1ccccc1O,inactive
5,CC1=CCC2CC1C2(C)C (stereo not drawn),inactive
6,Nc1ncnc2c1ncn2CCOCP(=O)(O)O,inactive
7,CC(=O)N=c1sc(S(N)(=O)=O)nn1C,inactive
8,[O-][N+](=Nc1ccccc1)c1ccccc1,inactive
9,Cc1nc(NS(=O)(=O)c2ccc(N)cc2)nc(C)c1Br,inactive
10,Cc1ncc(COP(=O)(O)O)c(CN)c1O,inactive
11,CCN(CC)CCOc1ccccc1OC,inactive
12,CCOC(=O)Cc1ccc(-c2ccccc2)cc1,inactive
13,CC(C)CCC[C@@H](C)[C@H]1CC[C@H]2[C@@H]3CC=C4C[C@@H](O)CC[C@]4(C)[C@H]3CC[C@]12C,inactive
14,O=C(O)CCC/C=C\C[C@@H]1[C@@H](/C=C/[C@@H](O)COc2cccc(Cl)c2)[C@H](O)C[C@@H]1O,inactive
15,CN[C@@H]1[C@H](O[C@H]2[C@H](O[C@H]3[C@H](O)[C@@H](O)[C@H](N=C(N)N)[C@@H](O)[C@@H]3N=C(N)N)O[C@@H](C)[C@]2(O)C=O)O[C@@H](CO)[C@H](O)[C@H]1O,inactive
16,C[C@H](CCCC(C)(C)O)[C@H]1CC[C@H]2[C@@H]3CC=C4C[C@@H](O)CC[C@]4(C)[C@H]3CC[C@]12C,inactive
17,O=[n+]1ccn([O-])c2ccccc21,inactive
18,COC(=O)C(CN)c1c[nH]c2ccc(OC)cc12 (stereo not drawn),inactive
19,CCOC(=S)SSC(=S)OCC,inactive
